Active and inactive are the calls of the source.
Assays:
[1] = tested on: Plasmodium falciparum Sir2 (PF13_0152, Sir2A); experiment: Plasmodium falciparum Sir2A binding compounds – biochemical, small-molecule microarray, 635 nm fluorescence, primary screen (AID 1098); settings: fluorescence 635 nm, higher = more signal;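 note: score merges spot fluorescence intensity with its signal-to-noise ratio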
[2] = probe aDKK1 binding to arrayed compounds – biochemical, biotinylated probe, 635/667 nm fluorescence, primary screen (AID 1099); settings: small-molecule microarray, higher = more signal;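 note: score merges 667nm spot fluorescence with signal to noise across triplicate slides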
[3] = probe aCHRDL2 binding to arrayed compounds – biochemical, biotinylated probe, 635/667 nm fluorescence, primary screen (AID 1100); settings: small-molecule microarray, higher = more signal
[4] = change in splice reporter luminescence, either direction, cell-based, HEK293, spliceosome inhibition project, primary screen (AID 1101); settings: HEK293 splicing luciferase reporter, 24 h, higher = more signal, called active from +8 up or from −8 down;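 note: HEK293 cells carrying a splicing-competent luciferase reporter gene; test concentration not given here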
[5] = biological target: Fibroblast growth factor 10 (Homo sapiens) (UniProt O15520); experiment: compounds binding fibroblast growth factor 10 – biochemical, small-molecule microarray, 635 nm fluorescence, primary screen (AID 1102); settings: FGF10 binding, fluorescence 635 nm, higher = more signal
[6] = tested on: glycogen synthase kinase-3 (GSK3A per assay name; protocol says GSK3B); experiment: compounds binding glycogen synthase kinase-3 – biochemical, small-molecule microarray, 635 nm fluorescence, GSK3A, primary screen (AID 1103); settings: fluorescence 635 nm, higher = more signal; note: the record names both GSK3A and GSK3B
[7] = biological target: Epidermal growth factor receptor (Homo sapiens) (UniProt P00533); experiment: compounds binding epidermal growth factor receptor – biochemical, small-molecule microarray, 635 nm fluorescence, primary screen (AID 1104); settings: EGFR binding, higher = more signal;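 note: score merges 667 nm emission intensity with spot signal to noise over triplicate slides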
[8] = biological target: Follistatin-related protein 3 (Homo sapiens) (UniProt O95633); experiment: compounds binding follistatin-related protein 3 – biochemical, small-molecule microarray, 635 nm fluorescence, primary screen (AID 1105); settings: FSTL3 binding, higher = more signal;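 note: score merges emission near 667 nm and signal to noise per printed spot across three slides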
[9] = biological target: Dickkopf-related protein 1 (Homo sapiens) (UniProt O94907); experiment: small molecules binding DKK1 protein – biochemical, small-molecule microarray, 635 nm fluorescence scan, primary screen (AID 1106); settings: higher = more signal;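 note: score merges emission near 667 nm with signal to noise over three replicate slides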
[10] = tested on: Inhibin beta A chain (activin A); experiment: small molecules binding activin A – biochemical, small-molecule microarray, 635 nm fluorescence scan, primary screen (AID 1107); settings: INHBA, higher = more signal;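 note: mouse activin A protein probed at 4.33 µg/mL on printed slides; score merges bound-protein fluorescence near 667 nm with spot signal-to-noise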
[11] = tested on: Human papillomavirus type 1a protein E7 (residues 44-93); experiment: small molecules binding HPV E7 44-93 – biochemical, small-molecule microarray, residues 44-93, 635 nm fluorescence, primary screen (AID 1108); settings: fluorescence 635 nm, higher = more signal;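 note: E7 fragment applied at 1 µg/mL in TBST for 1 h at 4 C; score combines spot fluorescence with its signal to noise ratio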
[12] = hepatitis C replication reporter changes, two-sided – Huh7 cells, luciferase reporter, HCV replication inhibitor project, primary screen (AID 1109); settings: Huh7 HCV replicon luciferase reporter, 48 h; higher = more signal;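 note: huh7 hepatoma cells harbouring a luciferase neomycin HCV replicon reporter; luciferase luminescence as measure of HCV replicon replication; test concentration not given here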
[13] = biological target: Left-right determination factor 2 (Homo sapiens) (UniProt O00292); experiment: small molecules binding LEFTY2 protein – biochemical, small-molecule microarray, 635 nm fluorescence scan, primary screen (AID 1110); settings: higher = more signal
[14] = biological target: Calmodulin-1 (Homo sapiens) (UniProt P0DP23); experiment: small molecules binding calmodulin-1 with EGTA – biochemical, small-molecule microarray, Cy5-labelled CALM1, profiling panel (AID 1111); settings: Cy5-CALM1 binding fluorescence, higher = more signal;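 note: labelled calmodulin applied in Tris saline Tween buffer holding calcium plus EGTA and DTT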
[15] = biological target: Calmodulin-1 (Homo sapiens) (UniProt P0DP23); experiment: small molecules binding Ca-loaded calmodulin-1 – biochemical, small-molecule microarray, Cy5-labelled CALM1, plus calcium, artefact control for SMM control-protein annotation, profiling panel (AID 1112); settings: Cy5-CALM1 binding fluorescence, higher = more signal;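 note: score merges spot fluorescence with signal to noise from triplicate slides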
[16] = probe aWnt5a binding to arrayed compounds – biochemical, biotinylated probe, 635/667 nm fluorescence, primary screen (AID 1113); settings: small-molecule microarray, higher = more signal;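 note: score merges 667 nm fluorescence intensity with signal-to-noise per printed feature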
[17] = probe aShh binding to arrayed compounds – biochemical, biotinylated probe, 635/667 nm fluorescence, primary screen (AID 1114); settings: small-molecule microarray, higher = more signal;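 note: probe is biotin-labelled aShh protein from a stem cell growth factor screen; measures binding of labelled protein to compounds printed on the slide; score merges feature fluorescence at 667 nm with signal-to-noise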
[18] = probe aNog binding to arrayed compounds – biochemical, biotinylated probe, 635/667 nm fluorescence, primary screen (AID 1115); settings: small-molecule microarray, higher = more signal;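 note: probe is biotinylated aNog protein used at 0.15 µg/mL for 1 h at 4 C; z-score combines 667 nm fluorescence of each spot with its signal to noise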
[19] = biological target: Torsin-1A-interacting protein 1 (Homo sapiens) (UniProt Q5JTV8); experiment: compound microarray binding of lysate hLAP1 – cell lysate, small-molecule microarray, COS7 lysate, 635/667 nm fluorescence, primary screen (AID 1116); settings: 635 nm fluorescence, higher = more signal
[20] = biological target: Alpha-bungarotoxin (Bungarus multicinctus) (UniProt P60615); experiment: compounds binding labelled alpha-BTX control protein – biochemical, small-molecule microarray, Alexa647 label, 635/667 nm fluorescence, artefact control for SMM control protein annotation, profiling panel (AID 1117); settings: alpha-BTX-A647 binding fluorescence, higher = more signal
Sequence of Alpha-bungarotoxin (Bungarus multicinctus) (P60615 whole entry, looked up): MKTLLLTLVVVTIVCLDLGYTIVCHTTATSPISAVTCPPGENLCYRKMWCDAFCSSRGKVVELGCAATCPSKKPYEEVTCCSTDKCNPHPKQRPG

Sequence of Fibroblast growth factor 10 (Homo sapiens) (O15520 whole entry, looked up): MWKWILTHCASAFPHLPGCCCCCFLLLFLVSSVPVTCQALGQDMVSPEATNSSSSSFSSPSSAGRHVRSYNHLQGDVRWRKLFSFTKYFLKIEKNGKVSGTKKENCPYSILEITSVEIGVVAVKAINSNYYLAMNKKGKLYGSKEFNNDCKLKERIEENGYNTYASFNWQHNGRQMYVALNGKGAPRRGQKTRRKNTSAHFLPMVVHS
Sequence of Torsin-1A-interacting protein 1 (Homo sapiens) (Q5JTV8 whole entry, looked up): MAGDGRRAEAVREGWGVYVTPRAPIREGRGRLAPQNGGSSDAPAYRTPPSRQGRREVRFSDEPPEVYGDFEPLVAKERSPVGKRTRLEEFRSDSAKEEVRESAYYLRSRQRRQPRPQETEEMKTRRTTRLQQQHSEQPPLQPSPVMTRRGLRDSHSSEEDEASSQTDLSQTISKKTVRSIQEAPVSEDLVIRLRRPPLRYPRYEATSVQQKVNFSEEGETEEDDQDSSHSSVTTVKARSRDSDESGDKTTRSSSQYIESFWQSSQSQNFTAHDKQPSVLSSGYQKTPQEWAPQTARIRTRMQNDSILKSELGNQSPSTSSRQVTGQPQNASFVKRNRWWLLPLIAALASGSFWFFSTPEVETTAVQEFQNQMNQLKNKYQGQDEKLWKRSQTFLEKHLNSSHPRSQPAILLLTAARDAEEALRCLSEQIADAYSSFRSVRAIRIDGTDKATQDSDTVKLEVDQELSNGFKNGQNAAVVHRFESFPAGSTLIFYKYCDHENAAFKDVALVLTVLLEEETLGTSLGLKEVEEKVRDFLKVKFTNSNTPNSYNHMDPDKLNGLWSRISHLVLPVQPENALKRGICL
Sequence of Follistatin-related protein 3 (Homo sapiens) (O95633 whole entry, looked up): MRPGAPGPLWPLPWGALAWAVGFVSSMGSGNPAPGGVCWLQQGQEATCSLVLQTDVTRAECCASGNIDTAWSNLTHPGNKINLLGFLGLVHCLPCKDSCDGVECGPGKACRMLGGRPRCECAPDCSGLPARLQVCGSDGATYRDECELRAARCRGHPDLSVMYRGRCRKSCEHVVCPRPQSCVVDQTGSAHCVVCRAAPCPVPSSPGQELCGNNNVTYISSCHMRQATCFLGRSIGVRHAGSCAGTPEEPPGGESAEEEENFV
Sequence of Left-right determination factor 2 (Homo sapiens) (O00292 whole entry, looked up): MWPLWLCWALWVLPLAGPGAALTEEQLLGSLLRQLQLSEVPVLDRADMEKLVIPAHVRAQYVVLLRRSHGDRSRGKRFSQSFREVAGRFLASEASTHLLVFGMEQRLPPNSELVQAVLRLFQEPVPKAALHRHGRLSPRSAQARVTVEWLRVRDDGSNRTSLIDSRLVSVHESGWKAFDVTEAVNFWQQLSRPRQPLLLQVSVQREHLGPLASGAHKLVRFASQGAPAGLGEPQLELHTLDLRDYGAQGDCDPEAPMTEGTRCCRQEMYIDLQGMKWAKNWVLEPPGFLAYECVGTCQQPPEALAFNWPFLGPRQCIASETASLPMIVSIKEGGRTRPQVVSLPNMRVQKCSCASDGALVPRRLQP
Sequence of Epidermal growth factor receptor (Homo sapiens) (P00533 whole entry, looked up): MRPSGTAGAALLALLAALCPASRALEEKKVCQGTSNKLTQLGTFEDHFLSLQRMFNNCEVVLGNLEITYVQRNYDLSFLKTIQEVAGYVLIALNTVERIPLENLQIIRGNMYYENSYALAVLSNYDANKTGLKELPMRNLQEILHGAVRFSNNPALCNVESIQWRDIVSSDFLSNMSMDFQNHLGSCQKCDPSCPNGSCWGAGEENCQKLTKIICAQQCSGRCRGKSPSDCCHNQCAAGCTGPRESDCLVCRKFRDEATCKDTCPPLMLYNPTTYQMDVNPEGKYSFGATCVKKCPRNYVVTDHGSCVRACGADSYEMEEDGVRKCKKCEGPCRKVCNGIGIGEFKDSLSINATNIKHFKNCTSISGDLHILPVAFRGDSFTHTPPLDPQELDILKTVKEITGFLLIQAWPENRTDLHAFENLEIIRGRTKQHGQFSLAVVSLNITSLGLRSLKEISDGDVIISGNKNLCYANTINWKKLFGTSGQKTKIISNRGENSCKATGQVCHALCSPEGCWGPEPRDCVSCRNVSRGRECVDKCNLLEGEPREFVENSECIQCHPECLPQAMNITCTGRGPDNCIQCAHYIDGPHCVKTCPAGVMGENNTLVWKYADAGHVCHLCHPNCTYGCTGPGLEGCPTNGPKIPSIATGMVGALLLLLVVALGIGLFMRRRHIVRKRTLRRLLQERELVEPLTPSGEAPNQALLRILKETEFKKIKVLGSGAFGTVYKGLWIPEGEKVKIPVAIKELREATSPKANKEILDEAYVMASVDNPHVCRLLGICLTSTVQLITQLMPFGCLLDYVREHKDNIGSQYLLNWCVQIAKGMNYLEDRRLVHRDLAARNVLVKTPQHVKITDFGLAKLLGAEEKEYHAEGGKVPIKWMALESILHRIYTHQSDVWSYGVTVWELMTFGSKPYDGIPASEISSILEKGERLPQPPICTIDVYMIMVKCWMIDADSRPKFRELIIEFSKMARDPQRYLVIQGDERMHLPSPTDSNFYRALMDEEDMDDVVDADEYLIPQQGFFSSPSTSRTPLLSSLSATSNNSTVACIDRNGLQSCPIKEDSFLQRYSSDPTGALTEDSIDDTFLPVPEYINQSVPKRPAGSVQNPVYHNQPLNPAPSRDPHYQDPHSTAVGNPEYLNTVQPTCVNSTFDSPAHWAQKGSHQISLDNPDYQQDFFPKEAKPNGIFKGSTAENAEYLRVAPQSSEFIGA
Sequence of Dickkopf-related protein 1 (Homo sapiens) (O94907 whole entry, looked up): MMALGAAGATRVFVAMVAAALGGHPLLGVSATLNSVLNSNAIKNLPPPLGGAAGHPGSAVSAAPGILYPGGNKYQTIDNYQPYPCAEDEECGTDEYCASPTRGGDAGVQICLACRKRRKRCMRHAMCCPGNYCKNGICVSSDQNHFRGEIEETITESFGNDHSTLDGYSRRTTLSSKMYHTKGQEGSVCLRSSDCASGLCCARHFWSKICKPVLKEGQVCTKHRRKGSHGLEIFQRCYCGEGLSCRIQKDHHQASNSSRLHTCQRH

| SMILES | composite z-score [1] | composite z-score [2] | composite z-score [3] | z-score [4] | composite z-score [5] | composite z-score [6] | composite z-score [7] | composite z-score [8] | composite z-score [9] | composite z-score [10] | composite z-score [11] | z-score [12] | composite z-score [13] | composite z-score [14] | composite z-score [15] | composite z-score [16] | composite z-score [17] | composite z-score [18] | composite z-score [19] | composite z-score [20] |
| --- | --- | --- | --- | --- | --- | --- | --- | --- | --- | --- | --- | --- | --- | --- | --- | --- | --- | --- | --- | --- |
| Cc1ccc(C(C)CC(O)C2C=CC3C(=O)N(c4ccccc4)C(=O)C3N2Nc2ccc([N+](=O)[O-])cc2)o1 (stereo not given) | 0.883 | -0.199 | 0.904 | 0.907 (inactive) | 0.938 | 1.27 | 0.152 | 0.904 | 0.0201 | 0.77 | 1.41 | -0.212 | 0.135 | 1.17 | -0.284 | -0.0792 | -0.229 | 0.437 | 0.866 | 1.3 |
| O=C1OCCC/C=C\[C@H]2OC34C=CCN(Cc5ccccc5)C(=O)[C@H]3N(CCCCCCO)C(=O)[C@@H]4C12 (stereo not given in full) | -0.0862 | 0.227 | 0.932 | -0.286 (inactive) | -0.942 | -0.457 | -1.69 | -1.27 | -1.69 | -0.546 | 0.103 | -1.3 | -1.74 | -0.046 | 0.572 | -0.206 | -0.0337 | -0.355 | -1.03 | -0.313 |
| CN(C)CCCC[C@@H]1NC(=O)[C@H]2C[C@@H](C(=O)NCCCCCNC(=O)CS)[C@@H](c3cccc(OCCO)c3)N2C1=O | 1.12 | -0.144 | 0.61 | 0.515 (inactive) | 0.305 | 0.894 | 0.227 | 0.65 | 0.459 | -0.0899 | 0.586 | -0.556 | -0.0183 | 0.137 | -0.734 | -0.195 | 0.0796 | -0.363 | 0.898 | -0.223 |
| CS(=O)(=O)CCOC(=O)C1=CC(CCCO)=CC(c2ccc(CN3CCCC3)cc2)N(Cc2cc3c(cc2Br)OCO3)C=C1C(=O)OCCS(C)(=O)=O (stereo not given) | 1.52 | 0.525 | 0.555 | -0.9 (inactive) | 1.2 | 1.27 | 0.422 | 0.634 | 0.232 | 1.29 | 0.981 | -2.33 | 0.538 | 1.33 | 0.484 | 0.0765 | 0.171 | 1.27 | 2.44 | 1.62 |
| COC(=O)C(CC#Cc1ccc2c(c1)[C@]1(C(=O)N2)[C@H](C(=O)O)[C@H]2C(=O)O[C@H](c3ccccc3)[C@H](c3ccccc3)N2[C@@H]1c1ccc(O)cc1)C(=O)OC | 0.472 | -0.0082 | 0.634 | 0.199 (inactive) | 0.284 | -0.266 | -0.46 | -0.662 | -0.685 | -1.07 | 1.03 | -0.374 | -0.354 | -0.345 | 0.0677 | -0.124 | -0.366 | 0.26 | -0.273 | -0.472 |
| O=C1C2C=CC(C(O)c3ccc(F)cc3)N(Nc3ccccc3F)C2C(=O)N1c1ccccc1 (stereo not given) | 1.47 | 0.131 | 0.996 | 1.34 (inactive) | 0.678 | -0.412 | -0.609 | 0.396 | -0.868 | 0.503 | 1.18 | 0.912 | -0.952 | 1.23 | 0.367 | -0.001 | -0.0441 | 1.34 | 0.694 | 0.394 |
| CC1CC/C=C\[C@H]2OC34C=CCN(Cn5nnc6ccccc65)C(=O)[C@H]3N(C(CO)C(C)C)C(=O)[C@@H]4C2C(=O)O1 (stereo not given in full) | 0.868 | -0.165 | 0.547 | 0.209 (inactive) | -0.103 | -0.108 | -0.675 | -0.551 | -0.877 | 0.459 | 0.696 | 0.238 | -1.19 | -0.195 | -0.607 | -0.175 | 0.0141 | 0.356 | 0.64 | 2.2 |
| CC(C)c1ccc(NN2C(C(O)C(c3ccccc3)c3ccccc3)C=CC3C(=O)N(c4ccccc4)C(=O)C32)cc1 (stereo not given) | 1.08 | 0.517 | 0.344 | 0.304 (inactive) | 1.31 | 1.26 | 0.438 | 1.06 | 0.238 | 0.203 | 1.42 | -0.276 | 0.219 | 1.27 | -0.147 | 0.0279 | 0.171 | 1.46 | 0.954 | 1.74 |
| CCc1oc(CC[C@@H](CO)NC(=O)NCCn2cc(C3(O)CCCCC3)nn2)c(C(=O)OC)c1C(=O)OC | 0.832 | -0.0378 | -0.402 | -0.0596 (inactive) | 1.13 | 0.972 | 0.717 | 1.33 | 0.887 | 0.289 | 0.814 | 0.524 | 0.905 | -0.22 | -0.657 | 0.048 | 0.381 | -0.0645 | 0.946 | 0.336 |
| COCCOC(=O)N1C(=O)[C@@]2(c3ccccc31)[C@H](c1ccc(O)cc1)N1[C@H](c3ccccc3)[C@H](c3ccccc3)OC(=O)[C@H]1[C@@H]2C(=O)NC[C@H](O)c1ccccc1 | 1.12 | -0.0866 | -0.0184 | -1.07 (inactive) | 0.12 | 0.191 | -0.291 | -0.195 | -0.341 | -0.202 | 0.01 | -0.296 | 0.25 | 1.34 | 0.682 | -0.0643 | 0.289 | 0.35 | 0.261 | 0.14 |
| CCOC1=C2C(CN(S(=O)(=O)c3ccc(C)cc3)C2c2ccc(C)cc2)C2C(=O)N(c3ccccc3)C(=O)C2C1 (stereo not given) | 0.9 | 0.0373 | 0.267 | -0.113 (inactive) | 1.25 | 0.36 | 0.171 | 0.782 | 0.207 | 0.809 | 1.11 | -0.348 | 0.349 | 0.861 | 0.528 | -0.106 | 0.0893 | 0.194 | 0.326 | 0.389 |
